A number with no mark means an inactive call. Records with an inconclusive call do not appear. Entries that show only a call come without a potency. Active and inactive are the calls of the source. The call rests on the fitted dose curve; in most records, active means well fitted curve in the direction sought with a large enough effect; inconclusive means small, poorly fitted or top-dose-only effect, or another doubt; inactive means no such curve, though single readings can be large; an effect the other way counts as inactive or inconclusive.
Tests used:
[1] = HTS Assay for Allosteric Antagonists of the Human D2 Dopamine Receptor: Hit Validation in HTRF (AID 624455);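 further: stable D1 dopamine receptor cell line scored for blocking the D1 response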
Procedure, shortened: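 First, antagonism was screened by calcium flux in a force-coupled, inducible Hek293 Trex D2 line challenged with EC80 dopamine. Hits then went into an HTRF assay in cells stably expressing D1, testing inhibition of the D1 response.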

[2] = target: Cytochrome P450 2D6 (Homo sapiens) (UniProt P10635); assay: qHTS Assay for Inhibitors and Substrates of Cytochrome P450 2D6 (AID 891);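 further: luciferin methyl ether substrate demethylated by CYP2D6 with NADPH regeneration; nearly all actives have a fitted effect of over 60% in size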
Procedure, shortened: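 Human CYP2D6 (5 nM) with 30 uM Luciferin-ME EGE (at Km) in 100 mM KPO4, compound preincubated 10 min, then NADPH regeneration system for 60 min at room temperature. Luciferin read by luminescence; normalized to 1.43 uM quinidine.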

[3] = target: D(1A) dopamine receptor (Homo sapiens) (UniProt P21728); assay: HTS Assay for Allosteric Agonists of the Human D1 Dopamine Receptor: Primary Screen for Potentiators (AID 488982); further: potency means the concentration at half of the fitted maximal effect
Procedure, shortened: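 Tetracycline-induced HEK293 Trex D1 cells with forced coupling to calcium, loaded with no-wash calcium dye; kinetic fluorescence read 180 s after compound addition for agonism, then a further 180 s after an EC20 dopamine challenge for potentiation.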

[4] = target: DNA dC->dU-editing enzyme APOBEC-3G (Homo sapiens) (UniProt Q9HC16); assay: qHTS for inhibitors of Vif-A3G interactions: Validation (AID 588379); further: potency means the concentration at half of the fitted maximal effect
Procedure, shortened: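 HeLa cells stably expressing Vif and A3G-eYFP, 700 cells/well, incubated overnight at 37 deg C, then exposed to compound overnight at 37 deg C. Inhibition of Vif-mediated degradation read as increased yellow fluorescence (Ex 488/Em 500-530) by laser-scanning cytometry.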

[5] = HepG2 viability counterscreen (readout 2: ATP content) against the NCATS DSHEA and TCM libraries (AID 1794840);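 further: HepG2 cells exposed to substances for about 24 h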
Procedure, shortened: (§1)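 Readout 1: cellular protease activity, GF-AFC substrate (25 uM final, 30 min, fluorescence 380/510 nm). Readout 2: ATP content by CellTiter-Glo luminescence after 30 min at RT. Both follow ~24 h exposure of HepG2 cells (1,000/well) to substances.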

[6] = HepG2 viability counterscreen (readout 1: protease activity) against the NCATS DSHEA and TCM libraries (AID 1794841);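 further: cells exposed to compounds for about 24 h before the protease read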
Procedure, shortened: as §1

[7] = target: Cytochrome P450 2D6 (Homo sapiens) (UniProt P10635); assay: qHTS for inhibitors of CYP2D6 against the NCATS DSHEA and TCM libraries (AID 1919972)
Procedure, shortened: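 Luminescent P450-Glo read-out of CYP2D6 turnover of a luciferin substrate after NADPH-driven reaction of 30-45 min at room temperature. Compounds were first preincubated 15 min with enzyme at titrated concentrations; quinidine was the intraplate control.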

[8] = KB-3-1 P-gp reporter qHTS against the NCATS DSHEA and TCM libraries (AID 1919975)
Procedure, shortened: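 Cell viability by CellTiter-Glo luminescence following ~72 h compound exposure (concentration-response). Uses parental, non-P-gp-overexpressing KB-3-1 line, 500 cells/well in DMEM/10% FBS, attached ~4 h before dosing.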

[9] = target: Cytochrome P450 1A2 (Homo sapiens) (UniProt P05177); assay: qHTS for inhibitors of CYPIA2 against the NCATS DSHEA and TCM libraries (AID 1919976);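 further: light from luciferin formed by CYP1A2 from a pro-luciferin substrate; series mostly up to about 37 µM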
Procedure, shortened: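 CYP1A2 + luciferin substrate, 100 mM KPO4-type buffer; cmpd 15 min RT; 1x NADPH regen, 30-45 min RT dark; detection reagent 30 min RT; luminescence. Minus-enzyme wells as background; furafylline intraplate control.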

[10] = qHTS Counterscreen for compound interference against the NCATS DSHEA and TCM libraries (AID 1919978); details: firefly luciferase detection reagent interference, luminescence;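 further: compounds preincubated with 1 µM D-luciferin or buffer before detection reagent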
Procedure, shortened: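 With 1 uM D-luciferin or phosphate buffer only, compounds at final 19.5 nM–39.8 uM were incubated for 15 min at room temperature. Luciferase detection reagent was then added, and luminescence was measured after a further 30 min at room temperature.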

[11] = Dual reporter qHTS for agonist of Pregnane X Receptor (hPXR) against the NCATS DSHEA and TCM libraries: Fluorescence readout (AID 1920058)
Procedure, shortened: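 HepG2 hPXR-Luc, 2000 cells/well, 5 h attach; cpds ~24 h, 37 °C/5% CO2; CellTiter-Fluor 1 h; fluor. Ex/Em 405/540 nm = viability.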

[12] = target: Nuclear receptor subfamily 1 group I member 2 (Homo sapiens) (UniProt O75469); assay: Dual reporter qHTS for agonist of Pregnane X Receptor (hPXR) against the NCATS DSHEA and TCM libraries: Luminescence readout (AID 1920059)
Procedure, shortened: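 hPXR-Luc HepG2 cells, 2000/well in 5% charcoal-stripped FBS medium, attached 5 h, then exposed 24 h at 37C to compounds. Viability by CellTiter-Fluor, then luciferase luminescence with ONE-Glo.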

[13] = target: Nuclear receptor subfamily 1 group I member 2 (Homo sapiens) (UniProt O75469); assay: Dual reporter qHTS for antagonist of Pregnane X Receptor (hPXR) against the NCATS DSHEA and TCM libraries: Luminescence Readout (AID 1920060);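 further: HepG2 cells carrying hPXR luciferase reporter stimulated with rifampicin at 2 µM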
Procedure, shortened: (§2)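 HepG2 hPXR-Luc, 2000 cells/well, charcoal-stripped FBS medium; 5 h attach; RIF 2 uM final; 24 h 37C/5% CO2; CellTiter-Fluor 1 h, fluor 405/540; ONE-Glo 30 min RT, lum.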

[14] = Dual reporter qHTS for antagonist of Pregnane X Receptor (hPXR) against the NCATS DSHEA and TCM libraries: Fluorescence Readout (AID 1920061)
Procedure, shortened: as §2

[15] = qHTS Assay for Identification of Small Molecule Antagonists for Thrombopoietin (TPO) Signaling Pathway (AID 918); details: TPO-dependent cell signaling reporter, antagonist mode; further: potency means the concentration at half of the fitted maximal effect; nearly all actives have a fitted effect of over 60% in size
Procedure, shortened: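 Ba/F3 (murine, hTPO-R, GPIIb-luc reporter); overnight IL-3 withdrawal; cpd + TPO 26 pM final (EC50); 24 h 37 C/5% CO2; Steadylite luminescence after 10 min RT.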

[16] = High Content Imaging Cell-Based qHTS for Inhibitors of the mTORC1 Signaling Pathway in MEF Cells (AID 2667); further: potency means the concentration at half of the fitted maximal effect
Procedure, shortened: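 WT MEFs (Tsc2-/-, p53-/- re-expressing Tsc2), in DMEM + 10% FBS, were treated with compound for 24 h at 37 C. Cells were then fixed and stained for phospho-rpS6 Ser235/236 with propidium iodide as cell count. Values are % positive cells, with thresholds set against rapamycin-treated cells.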

[17] = qHTS for compounds that reverse cellular toxicity of Amyloid beta (A-beta) peptide in yeast: LOPAC Validation Assay (AID 720559)
Procedure, shortened: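 Rescue of A-beta toxicity was scored as yeast growth by 600 nm absorbance after 48 hr at 30 C with compound. Normalization used DMSO (negative) and equimolar ferric chloride plus clioquinol (positive).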

[18] = target: ATP-dependent DNA helicase Q1 (Homo sapiens) (UniProt P46063); assay: qHTS Validation Assay for Inhibitors of RecQ-Like Dna Helicase 1 (RECQ1) (AID 2353); further: potency means the concentration at half of the fitted maximal effect
Procedure, shortened: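 50 nM RECQ1T1 preincubated 15 min with compound in Tris pH 8.0 buffer with MgCl2, DTT, Tween-20 and 2.5 ug/ml poly(dI-dC); started with 200 nM TAMRA/BHQ-2 forked duplex and 2 mM ATP. Unwinding read as fluorescence (525/598 nm), two reads 2 h apart.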

[19] = target: DNA polymerase III PolC-type (Bacillus subtilis (strain 168)) (UniProt P13267); assay: qHTS Validation Assay for the Inhibitors of DNA Replication in Gram-Positive Bacteria (AID 485295); further: potency means the concentration at half of the fitted maximal effect
Procedure, shortened: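 Double-stranded DNA product detected by PicoGreen fluorescence after EDTA quench. Compound incubated with B. subtilis holoenzyme (PolC, beta subunit, SSB, primase) before substrate addition; primed replication of M13Gori with dNTPs and NTPs at room temperature; DMSO defines 0% inhibition.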

[20] = Quantitative high throughput screen for delayed death inhibitors of the malarial parasite plastid, 48 hour incubation (AID 488752); further: potency means the concentration at half of the fitted maximal effect; nearly all actives have a fitted effect of over 65% in size
Procedure, shortened: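 Readout is firefly luciferase luminescence from a reporter integrated into the parasite genome, with lower signal taken as inhibited growth. Infected red cells (0.1% parasitemia, 2% hematocrit final) are cultured with compound for one 48 h cycle at 37 C.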

Nuclear receptor subfamily 1 group I member 2 (Homo sapiens), sequence (O75469 whole entry, looked up): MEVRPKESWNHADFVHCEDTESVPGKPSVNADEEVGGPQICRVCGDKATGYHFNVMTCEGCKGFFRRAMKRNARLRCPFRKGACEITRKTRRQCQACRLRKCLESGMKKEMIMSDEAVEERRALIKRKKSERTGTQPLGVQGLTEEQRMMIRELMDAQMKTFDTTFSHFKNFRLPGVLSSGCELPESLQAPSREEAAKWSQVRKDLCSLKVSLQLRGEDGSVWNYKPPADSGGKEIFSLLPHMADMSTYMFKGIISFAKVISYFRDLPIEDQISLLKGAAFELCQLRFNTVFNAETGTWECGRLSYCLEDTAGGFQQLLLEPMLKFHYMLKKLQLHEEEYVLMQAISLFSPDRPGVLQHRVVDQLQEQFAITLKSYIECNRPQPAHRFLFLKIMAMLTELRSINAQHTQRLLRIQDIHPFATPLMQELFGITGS
Cytochrome P450 2D6 (Homo sapiens), sequence (P10635 whole entry, looked up): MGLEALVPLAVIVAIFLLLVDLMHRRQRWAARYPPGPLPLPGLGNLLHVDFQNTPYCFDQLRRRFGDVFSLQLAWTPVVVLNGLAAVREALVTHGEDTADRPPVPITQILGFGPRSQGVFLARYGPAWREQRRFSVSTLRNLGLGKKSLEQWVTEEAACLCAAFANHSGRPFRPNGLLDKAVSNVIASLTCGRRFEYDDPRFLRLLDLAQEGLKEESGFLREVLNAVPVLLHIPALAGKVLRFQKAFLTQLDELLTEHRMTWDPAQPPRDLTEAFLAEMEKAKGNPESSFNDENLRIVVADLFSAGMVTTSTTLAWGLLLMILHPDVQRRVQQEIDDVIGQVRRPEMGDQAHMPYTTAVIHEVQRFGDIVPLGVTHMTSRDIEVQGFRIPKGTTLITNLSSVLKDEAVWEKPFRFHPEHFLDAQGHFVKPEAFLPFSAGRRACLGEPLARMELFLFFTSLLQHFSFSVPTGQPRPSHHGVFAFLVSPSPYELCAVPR
DNA polymerase III PolC-type (Bacillus subtilis (strain 168)), sequence (P13267 whole entry, looked up): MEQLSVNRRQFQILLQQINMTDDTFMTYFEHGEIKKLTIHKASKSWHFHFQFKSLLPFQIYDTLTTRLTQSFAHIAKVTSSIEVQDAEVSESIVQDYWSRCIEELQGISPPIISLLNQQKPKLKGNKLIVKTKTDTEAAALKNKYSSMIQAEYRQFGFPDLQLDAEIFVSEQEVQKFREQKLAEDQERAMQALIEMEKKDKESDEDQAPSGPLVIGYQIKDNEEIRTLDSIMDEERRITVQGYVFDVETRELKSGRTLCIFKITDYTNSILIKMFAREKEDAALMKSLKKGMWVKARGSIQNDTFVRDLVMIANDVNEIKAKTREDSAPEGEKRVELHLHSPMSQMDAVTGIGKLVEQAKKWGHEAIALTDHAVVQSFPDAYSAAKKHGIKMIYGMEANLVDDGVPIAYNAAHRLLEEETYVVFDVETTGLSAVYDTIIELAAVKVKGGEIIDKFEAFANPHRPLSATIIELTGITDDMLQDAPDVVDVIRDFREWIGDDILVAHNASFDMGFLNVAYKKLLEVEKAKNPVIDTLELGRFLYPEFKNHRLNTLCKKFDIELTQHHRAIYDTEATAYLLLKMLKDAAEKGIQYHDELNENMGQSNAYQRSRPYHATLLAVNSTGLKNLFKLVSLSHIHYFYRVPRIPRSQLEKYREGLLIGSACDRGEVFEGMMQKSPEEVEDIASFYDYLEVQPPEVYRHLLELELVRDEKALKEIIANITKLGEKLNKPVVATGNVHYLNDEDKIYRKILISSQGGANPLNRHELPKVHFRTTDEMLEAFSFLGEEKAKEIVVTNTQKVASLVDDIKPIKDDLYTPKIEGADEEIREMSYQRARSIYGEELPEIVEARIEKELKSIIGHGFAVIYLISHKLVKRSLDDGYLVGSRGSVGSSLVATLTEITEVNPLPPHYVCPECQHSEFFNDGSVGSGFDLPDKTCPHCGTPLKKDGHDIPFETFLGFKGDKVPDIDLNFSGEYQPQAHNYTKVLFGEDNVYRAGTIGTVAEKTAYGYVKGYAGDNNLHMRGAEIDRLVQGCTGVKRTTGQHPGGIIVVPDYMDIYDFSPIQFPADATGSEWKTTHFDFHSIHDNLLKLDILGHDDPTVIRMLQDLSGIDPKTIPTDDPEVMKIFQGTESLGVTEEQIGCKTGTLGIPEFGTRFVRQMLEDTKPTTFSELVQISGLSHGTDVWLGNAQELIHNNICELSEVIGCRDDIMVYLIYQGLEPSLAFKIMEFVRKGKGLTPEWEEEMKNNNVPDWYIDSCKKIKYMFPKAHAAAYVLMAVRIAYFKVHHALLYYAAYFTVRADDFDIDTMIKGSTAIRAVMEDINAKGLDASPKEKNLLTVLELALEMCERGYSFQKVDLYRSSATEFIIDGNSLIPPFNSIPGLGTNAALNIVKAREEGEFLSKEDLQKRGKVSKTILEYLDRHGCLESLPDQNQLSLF
D(1A) dopamine receptor (Homo sapiens), sequence (P21728 whole entry, looked up): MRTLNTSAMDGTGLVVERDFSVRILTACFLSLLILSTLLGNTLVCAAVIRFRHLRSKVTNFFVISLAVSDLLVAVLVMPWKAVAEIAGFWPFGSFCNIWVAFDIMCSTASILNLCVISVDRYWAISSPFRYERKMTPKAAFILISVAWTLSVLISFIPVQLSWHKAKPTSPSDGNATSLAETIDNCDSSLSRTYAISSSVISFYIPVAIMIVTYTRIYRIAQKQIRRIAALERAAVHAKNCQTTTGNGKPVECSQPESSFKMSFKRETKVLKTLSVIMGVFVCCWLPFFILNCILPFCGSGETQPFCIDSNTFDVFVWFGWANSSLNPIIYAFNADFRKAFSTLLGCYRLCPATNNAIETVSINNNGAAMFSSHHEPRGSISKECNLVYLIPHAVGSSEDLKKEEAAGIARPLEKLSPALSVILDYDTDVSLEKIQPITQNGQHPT
Cytochrome P450 1A2 (Homo sapiens), sequence (P05177 whole entry, looked up): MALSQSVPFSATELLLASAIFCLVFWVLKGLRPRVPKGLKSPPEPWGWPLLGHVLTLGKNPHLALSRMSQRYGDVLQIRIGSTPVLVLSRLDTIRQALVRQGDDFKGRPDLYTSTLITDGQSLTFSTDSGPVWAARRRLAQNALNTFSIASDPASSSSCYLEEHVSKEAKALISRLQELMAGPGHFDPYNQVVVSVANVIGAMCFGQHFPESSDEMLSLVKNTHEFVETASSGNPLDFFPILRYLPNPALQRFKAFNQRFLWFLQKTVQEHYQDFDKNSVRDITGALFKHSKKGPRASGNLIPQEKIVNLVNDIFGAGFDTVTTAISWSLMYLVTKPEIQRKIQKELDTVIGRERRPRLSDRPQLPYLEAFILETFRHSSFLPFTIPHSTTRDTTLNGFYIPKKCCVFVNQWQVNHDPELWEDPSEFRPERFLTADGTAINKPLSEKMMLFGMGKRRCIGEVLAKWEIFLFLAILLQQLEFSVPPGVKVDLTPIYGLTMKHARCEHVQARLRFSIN
DNA dC->dU-editing enzyme APOBEC-3G (Homo sapiens), sequence (Q9HC16 whole entry, looked up): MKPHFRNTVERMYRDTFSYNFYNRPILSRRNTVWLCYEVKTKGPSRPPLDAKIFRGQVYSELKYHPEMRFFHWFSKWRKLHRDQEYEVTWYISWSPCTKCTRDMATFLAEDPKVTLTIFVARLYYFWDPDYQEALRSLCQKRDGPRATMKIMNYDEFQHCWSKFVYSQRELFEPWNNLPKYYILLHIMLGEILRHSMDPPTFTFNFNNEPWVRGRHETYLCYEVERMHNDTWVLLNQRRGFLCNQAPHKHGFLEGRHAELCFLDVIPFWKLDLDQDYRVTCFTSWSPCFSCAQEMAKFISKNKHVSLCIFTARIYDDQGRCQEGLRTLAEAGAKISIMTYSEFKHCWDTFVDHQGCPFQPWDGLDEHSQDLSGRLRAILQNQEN
ATP-dependent DNA helicase Q1 (Homo sapiens), sequence (P46063 whole entry, looked up): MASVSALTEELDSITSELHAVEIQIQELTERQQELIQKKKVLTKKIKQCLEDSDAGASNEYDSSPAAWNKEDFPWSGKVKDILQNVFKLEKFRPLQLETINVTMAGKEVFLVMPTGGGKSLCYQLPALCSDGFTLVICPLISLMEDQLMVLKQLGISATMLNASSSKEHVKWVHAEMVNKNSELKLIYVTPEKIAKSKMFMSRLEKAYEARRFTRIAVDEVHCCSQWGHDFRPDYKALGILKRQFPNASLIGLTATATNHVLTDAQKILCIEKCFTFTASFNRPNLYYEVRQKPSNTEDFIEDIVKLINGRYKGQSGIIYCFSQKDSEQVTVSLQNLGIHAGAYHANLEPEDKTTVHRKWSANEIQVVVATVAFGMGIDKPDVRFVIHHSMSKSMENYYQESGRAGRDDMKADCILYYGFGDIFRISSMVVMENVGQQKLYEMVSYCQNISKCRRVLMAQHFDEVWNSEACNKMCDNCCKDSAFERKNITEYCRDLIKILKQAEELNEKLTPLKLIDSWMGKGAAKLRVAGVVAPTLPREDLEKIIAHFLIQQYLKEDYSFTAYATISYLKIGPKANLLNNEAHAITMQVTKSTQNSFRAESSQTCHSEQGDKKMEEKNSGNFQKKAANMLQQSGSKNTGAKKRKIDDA

Structure (SMILES): Cn1ccnc1
- outcome [1]: inactive

Structure (SMILES): Nc1nc2ccc(Cl)cc2c2nc(-c3ccco3)nn12
- Potency [2]: inactive
- Potency [3]: 1.3 µM (active)
- Potency [4]: 0.596 µM (active)

Structure (SMILES): C=C(C)[C@@H]1CC=C(C=O)CC1
- outcome [5]: inactive
- outcome [6]: inactive
- outcome [7]: inactive
- outcome [8]: inactive
- Potency [9]: inactive
- max response [10]: -1.03%
- outcome [11]: inactive
- outcome [12]: inactive
- outcome [13]: inactive
- outcome [14]: inactive

Structure (SMILES): O=c1oc(Cl)c(Cl)c2ccccc12
- Potency [15]: 12.6 µM (active)
- Potency [16]: 18.5 µM (active)
- outcome [17]: inactive

Structure (SMILES): N#C/C(=C\c1ccc(O)c(O)c1)C(=O)NCCCNC(=O)/C(C#N)=C/c1ccc(O)c(O)c1
- Potency [18]: 0.447 µM (active)
- Potency [19]: 21.2 µM (active)
- Potency [20]: 10.4 µM (active)
